# Hits are enriched below; roughly 20% of the tested compounds scored in any of these assays.
# Pf growth 96h – inhibits malaria parasite growth, 96 h. P. falciparum luciferase reporter growth, 96 h. Potency, µM (titrated, usually from 28.7 µM), inactives show at the highest dose activity change, negative = inhibition, most hits filed as inhibitors. 6.9% of 320,000 active; also: potency is read from the fitted curve at half-maximal effect; % is scaled to controls: 0 for no effect and ±100 for the full control effect
#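 Plates of compound plus infected erythrocytes (2% hematocrit, 0.05% parasitemia final) incubate 96 hours, 37 C, 5% CO2. Detection reagent added; reduced luminescence from the parasites' luciferase reporter flags inhibition.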
# Pf growth 48h – inhibits P. falciparum growth in the first generation, 48 h; 5.9% of 310,000 active; Potency, µM (highest dose often 28.7 µM), for the others: top-dose activity change, negative = inhibition, hits mostly inhibitors; P. falciparum luciferase growth in erythrocytes, 48 h; AID 504832; also: potency is read from the fitted curve at half-maximal effect; % is scaled to controls: 0 for no effect and ±100 for the full control effect
#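 Luciferase-expressing P. falciparum in infected erythrocytes (2% hematocrit, 0.1% parasitemia final) in RPMI 1640/0.5% Albumax were exposed to compound for 48 hours at 37 C, 5% CO2; growth read as luminescence.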
# Cycloheximide cs – affects cycloheximide protein synthesis inhibition readout, counter-screen | max response, % | 12% of 300,000 active | AID 2314 | cell reporter, cycloheximide protein synthesis inhibition counterscreen; in the data active = max response mostly above about 13%, no sharp cut-off; inactive = mostly below about 14%; also: read at 38.3 µM for the half of the compounds with a filed dose; 0% is about no effect
# Shiga inhibitor – inhibitors of Shiga toxin in Vero cells. Vero cells, Shiga toxin protein synthesis inhibition reporter. inhibition, % at 38.7 µM. 9.2% of 290,000 active; in the data active = inhibition mostly above about 28%, no sharp cut-off; inactive = mostly below about 43%; also: 0% is about no effect
# HCMV antiviral – blocks human cytomegalovirus replication | 4.5% of 410,000 active | activity change, negative = inhibition, % at 57.5 µM | HFF cells, HCMV-luciferase reporter, 72 h; stronger effect = lower value; in the data active = activity change below about -60%; inconclusive = no clear call, values can overlap the other calls; inactive = above about -39%; also: % is scaled to controls: 0 for no effect and ±100 for the full control effect
#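 Cell-based, HFFs, 1000 cells/well, 16 h 37C; cpds in DMSO + HCMV-luc, MOI 1 PFU/cell; 72 h 37C; OneGlo luminescence after 5 min RT; norm. to buffer vs Salinomycin 10uM.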
# Starred values were filed as active, the others as inactive; ? = inconclusive; . = not tested or not shown; + = active, no number; [ ] = dose if it differs, or a comment. Unless noted, calls follow the shape of the dose curve; as a rule, active = well fitted inhibition curve with a large enough effect; inconclusive = small, poorly fitted or top-dose-only effect, or another doubt; inactive = no such curve, though single readings can be large or run the other way.
SMILES,Pf growth 96h,Pf growth 48h,Cycloheximide cs,Shiga inhibitor,HCMV antiviral
COc1ccc(CN2CC(=O)N(c3cccc(Cl)c3)C2=S)cc1OC,0%,10µM*,1,-4,?
Cc1ccc(OCC(=O)NCC(=O)OCc2cc(=O)n3nc(C)sc3n2)cc1,.,.,.,.,-14
CC(=O)c1ccc(OCC(O)CN(C)CCOc2ccc(Br)cc2)cc1 (stereo unspecified),0%,6%,-8,-4,-16
C=CCOc1ccc(/C=N/Nc2ccccn2)cc1OC,202%,158%,57*,101*,58
COc1ccc(-c2cc(C(=O)Nc3cccc(Cl)c3)no2)cc1,-2%,128%,42*,85*,1
COc1ccc(/C=C2/C(=O)N(c3ccccc3)N=C2C)cc1OC,100%,1%,-2,-8,40
COc1ccc(-c2nnc(SCC(=O)c3cc(C)n(Cc4cccs4)c3C)o2)cc1,.,8%,-1,23,-18
CC(=O)NN(O)C1N(C)C(=O)N(Cc2ccccc2)C1(C)C (stereo unspecified),.,.,.,.,-4
Cc1cccc(OC2CCN(Cc3c(C(=O)N4CCCC4)nc4ccccn34)CC2)c1,?,-14%,-6,-3,-15
COc1cc(NC(=O)CN2C(=O)COc3ccc(S(=O)(=O)N4CCCCC4)cc32)cc(OC)c1,10µM*,?,9,-17,-12
CCOC(=O)NC(=O)CSc1nc(-c2ccc(C)c(C)c2)cn1-c1ccccc1,-68%,-67%,63*,131*,2
O=C(NCC1CCCO1)c1cccc(NC(=O)c2cccs2)c1 (stereo unspecified),0%,-29%,-2,7,-31
CN(Cc1ccccc1)C(=O)c1ccc(Nc2nc(C(N)Cc3ccccc3)cs2)nc1 (stereo unspecified),.,.,.,.,-29
Cc1ccc(S(=O)(=O)N2CCN(C(=O)c3ccc(COc4ccccc4)o3)CC2)cc1,9.3µM*,12µM*,.,.,-6
O=C(C1CC1)N1CCc2cc(S(=O)(=O)NCc3ccccc3)ccc21,?,36%,14*,6,-11
C#CCOCCOCCOCCNc1nc(N2CCN(C(=O)[C@H](CCCCN)n3cc(CC(C)O)nn3)CC2)nc(N2CCN(C(=O)[C@H](CCCCN)n3cc(CC(C)O)nn3)CC2)n1 (stereo partly specified),62%,-21%,.,.,18
COc1cccc(NC(=O)C(=S)NC2CCCCC2)c1,-17%,128%,50*,106*,80
COc1ccc(C(=O)NNc2ncnc3c2cnn3-c2cccc(Cl)c2)cc1OC,.,.,.,.,-86*
COc1ccc2c(c1)CCc1sc(NC(=O)c3ccc(Br)cc3)nc1-2,.,.,.,.,-25
COc1ccc(C2Nc3ccccc3C(=O)N2Cc2ccco2)cc1COc1ccc([N+](=O)[O-])cc1 (stereo unspecified),5.9µM*,?,18,21,-35
O=C(Nc1cccc(S(=O)(=O)Nc2ccccc2F)c1)c1ccc2ccccc2n1,-5%,-21%,8,27,?
CCOc1ccc(C(=O)Nc2ccc(N3CCN(C)CC3)cc2)cc1,-16%,4%,12,15,44
CCCCCCn1c(=O)n2n(c1=O)[C@@H]1CN(S(=O)(=O)c3ccc(C)cc3)C[C@]1(O)[C@@H](OC(=O)NCc1ccc(OC)c(OC)c1)C2,.,.,.,.,-10
CCOC(=O)c1ccc(N2C(=O)C3C(C2=O)C(C(=O)c2ccc(Cl)cc2)N2CCCC32)cc1 (stereo unspecified),17%,13µM*,2,3,47
Cc1ccc(-n2nc(C(=O)NCc3ccc(F)cc3Cl)c3c4ccccc4n(C)c3c2=O)cc1,.,.,.,.,4
SMILES,Pf growth 96h,Pf growth 48h,Cycloheximide cs,Shiga inhibitor,HCMV antiviral
CC(=O)C1=C(C)Nc2ncnn2C1c1ccccc1 (stereo unspecified),0.33µM*,32%,0,-2,-2
COc1ccc(-c2csc(=NCCO)n2-c2ccccc2)cc1,26%,-7%[0.00184 µM],17*,71*,?
FC(F)(F)c1ccccc1Cc1c(C2CCCCC2)nc2ccc(Br)cn12,.,.,.,.,-2
COc1cc(OC)cc(C(=O)NC2CCCN(Cc3ccc(Cl)cc3)C2)c1 (stereo unspecified),?,?,-3,-2,-2
Oc1ccc(-c2csc(NCc3ccco3)n2)cc1,.,56%,44*,158*,47
CN(C)CCNC(=O)/C(=C/c1ccc(-c2cccc(Cl)c2)o1)NC(=O)c1ccccc1,13%,13µM*,-8,-15,12

# Screening results: PubChem BioAssay, National Center for Advancing Translational Sciences (NCATS)
